tim23-1 inh = inhibits growth of tim23-1 mutant yeast | S. cerevisiae tim23-1 growth, BacTiter-Glo luminescence, 24 h | inhibition, % at 20 µM | 330,000 compounds, 1.3% hits | AID 463212;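 active = growth inhibition of the mutant yeast at or above 50%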;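 note: temperature-sensitive mutant grown at 25 °C; plate controls were DMSO-treated mutant yeast for no effect and medium wells lacking yeast for full effect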
SKKanGAS inh = blocks kanamycin growth of S. pyogenes SKKanGAS strain. BacTiter-Glo, 6 h. inhibition, % at 7.5 µM. 300,000 compounds, 1.3% hits. AID 1662;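 active = mean replicate score, as percent of positive control median, at least 50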;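 note: strain carries kanamycin resistance gene driven by streptokinase promoter and grows in 40 µg/ml kanamycin; loss of luminescence reflects streptokinase promoter inhibition or plain growth inhibition; 0% = median of DMSO wells and 100% = positive control at its reference dose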
PfHsp90 yeast 2 = inhibits growth of yeast expressing Plasmodium falciparum Hsp90; inhibition, % at 9.4 µM; AID 504621; 310,000 compounds, 0.32% hits; S. cerevisiae expressing PfHsp90, BacTiter-Glo ATP, 48 h; yeast lacking PDR1 and PDR3 efflux regulators;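 active = every replicate shows inhibition above about 80%, whatever the replicate mean, limit read from the data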;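 note: 0% = DMSO neutral controls and 100% = 20 µM radicicol positive controls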
tim10-1 inh = inhibits growth of tim10-1 mutant yeast | S. cerevisiae tim10-1 ts strain growth, BacTiter-Glo, 24 h | 330,000 compounds, 2.2% hits | inhibition, % at 20 µM | AID 463190;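 active = inhibition of at least 40%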;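 note: mutant grown at 25 °C; 0% = DMSO wells with yeast and 100% = wells holding no yeast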
NLRP3 yeast inh = blocks the NALP3 inflammasome reconstituted in yeast; Yeast reconstituted NLRP3/ASC/caspase-1, beta-gal luminescence, 24 h; inhibition, % at 10 µM; 330,000 compounds, 0.39% hits;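 active = inhibition of 50% or more; inactive = inhibition below 50%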;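 note: plate controls were induced DMSO wells for no effect and uninduced yeast grown without galactose for full effect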
TIM10 inh = inhibits growth of TIM10 yeast strain. S. cerevisiae TIM10 strain growth, BacTiter-Glo luminescence, 24 h. inhibition, % at 10 µM. 330,000 compounds, 1.4% hits;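 active = inhibition of 40% or more at the single tested concentration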;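 note: wild-type TIM10 isogenic control strain grown at permissive 25 °C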
tim10-1 confirm = tim10-1 yeast growth inhibition, confirmed. inhibition, % at 20 µM. 7,400 compounds, 56% hits. AID 463213. S. cerevisiae tim10-1 ts strain growth, BacTiter-Glo, 24 h. shares compounds with tim10-1 inh;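 active = inhibition of yeast growth at or above a set limit in either of two repeat tests at 20 µM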;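 note: tim10-1 mutant grown at permissive 25 °C to find synthetic lethal compounds; 0% = DMSO yeast wells and 100% = medium wells without yeast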
* marks the source's active call; other numbers are inactive results; . = no result given. Only some compounds are listed: those with a hit (about 4.6% of all), similar ones and a draw of the others.

SMILES	tim23-1 inh	SKKanGAS inh	PfHsp90 yeast 2	tim10-1 inh	NLRP3 yeast inh	TIM10 inh	tim10-1 confirm
CC(=O)Nc1ccc(-c2csc(Nc3ccccn3)n2)cc1	-6	-17	-23	62*	2	-26	-39
O=c1c2ccccc2nc2n1CCS2	-1	5	.	-5	15	4	.
Cc1ccc(/C=C2\SC(=S)N(CC(=O)Nc3cccnc3)C2=O)cc1	-17	3	3	1	-5	-38	.
C=C(C)[C@@H]1CC[C@]2(C(=O)O)CC[C@]3(C)C(CCC4[C@@]5(C)CC[C@H](O)C(C)(C)C5CC[C@]43C)C12 (some centres not stated)	-7	25	-2	5	12	-11	.
CC(C)CNc1ncnc2[nH]ncc12	.	.	-18	.	.	.	.
Cc1ccc(S(=O)(=O)N2CCN(C(=O)CCn3cncn3)CC2)cc1	-7	26	-9	-1	8	-4	.
CC(C)(C)C(=O)NC(=S)Nc1ccc(Cc2ccncc2)cc1	38	-7	0	44*	44	32	30
CCN1C[C@@H]2[C@@H]3C(=O)N(Cc4ccccc4)C(=O)[C@@H]3[C@](C)(C1=O)N2C(=O)c1ccc(Cl)cc1	.	.	10	.	.	.	.
O=S(=O)(c1ccc2c(c1)OCCO2)N1CCC(O)(c2ccc(Cl)cc2)CC1	35	3	-1	49*	15	13	36*
COc1ccc2c(c1)CCc1c(C(=O)N3CCCc4ccccc43)noc1-2	42	-11	-22	45*	28	34	34*
COc1ccc(C(=O)c2sc3nc(-c4ccccc4)ccc3c2N)cc1	20	.	-7	45*	14	5	19
O=CNC1CCCc2c1[nH]c1ccc(Cl)cc21 (configuration not stated)	33	-16	-9	45*	8	30	28
COC(CNC(=O)c1cnn2c(C)c(Cc3ccccc3)c(C)nc12)OC	26	-4	10	40*	8	-2	24
c1ccc(OCc2nnc3sc(-c4cccs4)nn23)cc1	8	-4	.	47*	-15	21	16
Cc1sc2nc(CN3CCOCC3)nc(Oc3ccc(NC(=O)c4ccco4)cc3)c2c1C	33	9	-16	48*	16	18	23
CC(=O)Nc1ccc(NC(=O)c2sc3nc4n(c(=O)c3c2C)CCCCC4)cc1	15	10	-9	14	14	10	.
CC(=O)NC(c1cc(Cl)c2cccnc2c1O)C(C)C (configuration not stated)	25	.	6	23	22	-22	.
O=C(CN1CCN(S(=O)(=O)c2ccccc2)CC1)Nc1ccc(Cl)c(Cl)c1	10	-13	.	43*	9	25	30*
COc1cccc(N2C(=NC(=O)C3CCCCC3)SC3CS(=O)(=O)CC32)c1 (configuration not stated)	15	-3	-5	23	-6	12	.
CCN(C(=O)COC(=O)Cc1ccc(F)cc1)c1c(N)n(Cc2ccccc2)c(=O)[nH]c1=O	-15	.	-13	-9	-9	2	.
CCCc1ccc(C#N)c(SC2CC(=O)N(c3ccc(OC)cc3)C2=O)n1 (configuration not stated)	10	8	6	6	12	10	.
CC(C)c1ccc(/C=N/n2c(COc3ccccc3)n[nH]c2=S)cc1	32	38	-21	43*	37	18	21
CC(=O)c1ccc2noc(-c3ccc(C)cc3)c2c1	4	-3	-17	6	15	10	.
Cc1ccc(NC(=O)CCC(=O)Nc2nnc(C3CCCCC3)s2)cc1	-10	4	24	-4	9	-8	.
Cc1ccc(Oc2nc3c(c(=O)n(C)c(=O)n3C)n2C)cc1C	17	24	-20	8	18	-3	.
CC(C)(C)c1csc(SCC(=O)Nc2ccc(Cl)cn2)n1	38	-6	0	43*	28	23	30
Clc1ccc2oc(-c3ccccc3)nc2c1	14	0	1	1	-13	7	.
